About 83,000 compounds went through this panel and 20% of them were active in at least one assay; those are over-represented in the sample as a whole.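 A percent growth of 40 corresponds to 60% growth inhibition; 0 means no net growth; -100 means all cells died. Active threshold: below 10.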 Active and inactive are the calls of the source.
Experiments:
Assay in all cases: NCI-60 one-dose screen, 48 h (100 = growth as untreated, 0 = no growth, -100 = all killed)
Conditions in all cases: 10 µM unless noted
HCT-15 colon = system: HCT-15 colon
HT29 colon = system: HT29 colon
SNB-75 CNS = system: SNB-75 CNS
SNB-19 CNS = system: SNB-19 CNS
U251 CNS = system: U251 CNS
PC-3 prostate = system: PC-3 prostate
SK-MEL-5 melanoma = system: SK-MEL-5 melanoma
UACC-62 melanoma = system: UACC-62 melanoma
LOX IMVI melanoma = system: LOX IMVI melanoma
SK-MEL-28 melanoma = system: SK-MEL-28 melanoma

Measured: growth

N#CC1=C(N)n2nc(-c3ccncc3)nc2NC1c1cccc2ccccc12 (stereo not given)
inactive: HCT-15 colon 90.4% | HT29 colon 97.8% | SNB-75 CNS 67.6% | SNB-19 CNS 92.8% | U251 CNS 86.7% | PC-3 prostate 76% | SK-MEL-5 melanoma 88.6% | UACC-62 melanoma 72.4% | LOX IMVI melanoma 79% | SK-MEL-28 melanoma 106%

c1ccc2c(c1)Oc1ccccc1C2C1c2ccccc2Oc2ccccc21
inactive: HCT-15 colon 93.3% | HT29 colon 82.8% | SNB-75 CNS 86.2% | SNB-19 CNS 97.1% | U251 CNS 99.3% | PC-3 prostate 85.7% | SK-MEL-5 melanoma 100% | UACC-62 melanoma 86.7% | LOX IMVI melanoma 86.5% | SK-MEL-28 melanoma 110%

CCCC(C(=O)OCC)C(C)OC(=O)OCC (stereo not given)
inactive: HCT-15 colon 99.9% | HT29 colon 104% | SNB-75 CNS 79% | SNB-19 CNS 106% | U251 CNS 102% | PC-3 prostate 102% | SK-MEL-5 melanoma 103% | UACC-62 melanoma 103% | LOX IMVI melanoma 99.1% | SK-MEL-28 melanoma 107%

ClC1=C(Cl)C(Cl)=C(Cl)C1=Cc1ccc(Cl)cc1Cl
active: HCT-15 colon -56.5% | SNB-75 CNS -45.6% | SNB-19 CNS -6.26% | U251 CNS -75.1% | PC-3 prostate -16.5% | SK-MEL-5 melanoma -88.1% | UACC-62 melanoma -29% | LOX IMVI melanoma -95% | SK-MEL-28 melanoma -28.5%
inactive: HT29 colon 10.1%

COc1ccc(C(=O)c2cc(OC)c(OC)c(OC)c2)cc1/C=C/C(=O)c1ccc(OC)c(OC)c1
inactive: HCT-15 colon 12.8% | SNB-75 CNS 22.9% | SNB-19 CNS 33.2% | U251 CNS 25.5% | PC-3 prostate 33.9% | SK-MEL-5 melanoma 21.5% | UACC-62 melanoma 24.8% | LOX IMVI melanoma 10.9% | SK-MEL-28 melanoma 21.8%
active: HT29 colon 9.61%

COc1ccc(NC(=O)CSc2nc3ccccc3c(=O)n2-c2ccccc2C(F)(F)F)c(OC)c1OC
inactive: HCT-15 colon 105% | HT29 colon 104% | SNB-75 CNS 83.9% | SNB-19 CNS 88.8% | U251 CNS 95.7% | PC-3 prostate 100% | SK-MEL-5 melanoma 98.2% | UACC-62 melanoma 87.5% | LOX IMVI melanoma 98.9% | SK-MEL-28 melanoma 106%

COc1ccc(C2=NN(c3ccc(S(N)(=O)=O)cc3)C(c3cn(-c4ccccc4)nc3-c3ccc(Cl)cc3)C2)cc1 (stereo not given)
inactive: HCT-15 colon 80.8% | HT29 colon 82.6% | SNB-75 CNS 89.9% | SNB-19 CNS 92.5% | U251 CNS 84.1% | PC-3 prostate 66.7% | SK-MEL-5 melanoma 99.9% | UACC-62 melanoma 88.5% | LOX IMVI melanoma 87.3% | SK-MEL-28 melanoma 103%

O=C(OCCCCOC(=O)n1cnc2ccccc21)n1cnc2ccccc21
inactive: HCT-15 colon 103% | HT29 colon 97% | SNB-75 CNS 96% | SNB-19 CNS 97.7% | U251 CNS 99.5% | PC-3 prostate 91.8% | SK-MEL-5 melanoma 101% | UACC-62 melanoma 96.3% | LOX IMVI melanoma 92.9% | SK-MEL-28 melanoma 108%

COc1cc(/C=C2\CCCC3=C2NC(C)=NC3c2cc(OC)c(OC)c(OC)c2)cc(OC)c1OC (stereo not given)
active: HCT-15 colon 4.23% | HT29 colon 7.9% | U251 CNS 9.77% | UACC-62 melanoma 9.03% | LOX IMVI melanoma -41.2%
inactive: SNB-75 CNS 21.9% | SNB-19 CNS 61.2% | PC-3 prostate 42.7% | SK-MEL-5 melanoma 19.1% | SK-MEL-28 melanoma 31.9%

CCNC(=O)CCCCC(=O)c1c(C)[nH]c(/C=C2\N=C(c3ccc[nH]3)C=C2OC)c1C
active: HCT-15 colon -39.8% | HT29 colon -100% | SNB-75 CNS -12.6% | U251 CNS 1.75% | PC-3 prostate -42.2% | LOX IMVI melanoma -56.9%
inactive: SNB-19 CNS 54.5% | SK-MEL-5 melanoma 48% | UACC-62 melanoma 61.5% | SK-MEL-28 melanoma 51.9%

C=C1C(=O)O[C@H]2[C@H]1CC/C(COC(=O)NCCc1ccc(OC)cc1)=C\CC[C@@]1(C)O[C@@H]21
active: HCT-15 colon -7.21% | HT29 colon -58.3% | UACC-62 melanoma -46.7% | LOX IMVI melanoma -26.8% | SK-MEL-28 melanoma -5.94%
inactive: SNB-75 CNS 79.4% | SNB-19 CNS 45.8% | U251 CNS 59.3% | PC-3 prostate 45.6% | SK-MEL-5 melanoma 72.3%

COc1cc(/C=C2\C=C(c3ccc(F)cc3)N(Cc3ccccc3)C2=O)cc(OC)c1OC
inactive: HCT-15 colon 53.6% | HT29 colon 78.9% | SNB-75 CNS 70.8% | SNB-19 CNS 79% | U251 CNS 48.8% | PC-3 prostate 32.7% | SK-MEL-5 melanoma 36.1% | UACC-62 melanoma 71.6% | LOX IMVI melanoma 65.3% | SK-MEL-28 melanoma 94.2%

OCc1c(-c2ccccc2)nc2sccn12
inactive: HCT-15 colon 97.2% | HT29 colon 109% | SNB-75 CNS 122% | SNB-19 CNS 85.5% | U251 CNS 95.6% | PC-3 prostate 95.7% | SK-MEL-5 melanoma 80.2% | UACC-62 melanoma 101% | LOX IMVI melanoma 104% | SK-MEL-28 melanoma 122%

O=C(Nc1cccc(Cl)c1)c1cc([N+](=O)[O-])ccc1O
inactive: HCT-15 colon 61.7% | HT29 colon 49.8% | SNB-75 CNS 67.8% | SNB-19 CNS 53.3% | U251 CNS 47.5% | PC-3 prostate 35.4% | SK-MEL-5 melanoma 16.7% | UACC-62 melanoma 18% | LOX IMVI melanoma 34% | SK-MEL-28 melanoma 28.6%

CN(C)c1ncc(-c2ccc(C(F)(F)F)cc2)c(NC2CCCCCC2)n1
inactive: HCT-15 colon 77.4% | HT29 colon 34.4% | SNB-75 CNS 78.2% | SNB-19 CNS 71.8% | U251 CNS 40.1% | PC-3 prostate 22% | SK-MEL-5 melanoma 39.6% | UACC-62 melanoma 31.4% | LOX IMVI melanoma 66.2% | SK-MEL-28 melanoma 48.9%

NC(=S)NN=C1CCCCC1
inactive: HCT-15 colon 77.7% | HT29 colon 47.5% | SNB-75 CNS 105% | SNB-19 CNS 106% | U251 CNS 76.4% | PC-3 prostate 82.7% | SK-MEL-5 melanoma 99.2% | UACC-62 melanoma 90% | LOX IMVI melanoma 77.9% | SK-MEL-28 melanoma 98.3%

CN(C)c1ccc(-c2ccc(-c3ccc(C(=N)N)cn3)o2)cc1
inactive: SNB-19 CNS 12.7%
active: HCT-15 colon -46.6% | HT29 colon -61.5% | SNB-75 CNS -85.6% | U251 CNS -91.1% | PC-3 prostate 7.95% | SK-MEL-5 melanoma -95.8% | UACC-62 melanoma -97.9% | LOX IMVI melanoma -94.8% | SK-MEL-28 melanoma -79.6%

COc1cc(C2C3=C(COC3=O)Nc3c2ccc2c3CCCC2)cc2c1OCO2 (stereo not given)
active: HT29 colon -3.84% | SK-MEL-5 melanoma -18.8%
inactive: HCT-15 colon 11.2% | SNB-75 CNS 34.3% | SNB-19 CNS 36.1% | U251 CNS 23.1% | PC-3 prostate 31.7% | UACC-62 melanoma 36.4% | LOX IMVI melanoma 27.7% | SK-MEL-28 melanoma 70.1%

COc1cc(C(=O)N2CCN(C(=O)c3ccco3)CC2)c(N)cc1OCc1ccccc1
inactive: HCT-15 colon 101% | HT29 colon 107% | SNB-75 CNS 96.8% | SNB-19 CNS 103% | U251 CNS 99.1% | PC-3 prostate 98.5% | SK-MEL-5 melanoma 94.9% | UACC-62 melanoma 93.8% | LOX IMVI melanoma 92.4% | SK-MEL-28 melanoma 114%

CC(C)C[C@H](NC(=O)[C@H](Cc1ccccc1)n1ccc(N2CCCCC2)cc1=O)B(O)O
inactive: HCT-15 colon 28.3% | SNB-19 CNS 29.2% | U251 CNS 18.1% | PC-3 prostate 27.7% | SK-MEL-28 melanoma 28.6%
active: HT29 colon 0.204% | SNB-75 CNS 4.25% | SK-MEL-5 melanoma -25.2% | UACC-62 melanoma -12.5% | LOX IMVI melanoma -72.1%

COc1cc(Cn2c(SCC(=O)Nc3cc(OC)c(OC)c(OC)c3)nc3ccccc3c2=O)cc(OC)c1OC
active: SNB-75 CNS -13.7%
inactive: HCT-15 colon 89.9% | HT29 colon 99.5% | SNB-19 CNS 74.8% | U251 CNS 52.6% | PC-3 prostate 87.7% | SK-MEL-5 melanoma 90.4% | UACC-62 melanoma 84.4% | LOX IMVI melanoma 92.1% | SK-MEL-28 melanoma 100%

CCC1CCc2nc3sc(C(=O)Nc4ccccc4F)c(N)c3cc2C1 (stereo not given)
inactive: HCT-15 colon 35.3% | HT29 colon 39.5% | SNB-75 CNS 66.1% | SNB-19 CNS 76% | U251 CNS 65.5% | PC-3 prostate 67.3% | SK-MEL-5 melanoma 40.2% | UACC-62 melanoma 47.9% | LOX IMVI melanoma 62.8% | SK-MEL-28 melanoma 59.9%

C=C1C(=O)O[C@H]2[C@H]1CC/C(Cn1cc(-c3ccc(N)cc3)nn1)=C\CC[C@@]1(C)O[C@@H]21
inactive: SNB-75 CNS 25.6% | SNB-19 CNS 61.3% | U251 CNS 34.1% | PC-3 prostate 24.1% | SK-MEL-5 melanoma 35.3%
active: HCT-15 colon -46.9% | HT29 colon -59.4% | UACC-62 melanoma -37.4% | LOX IMVI melanoma -63.6% | SK-MEL-28 melanoma -17%

Nc1c(C(=O)Nc2cccc(C(F)(F)F)c2)sc2nc3c(cc12)CCCCCC3
inactive: HCT-15 colon 19.3% | SNB-19 CNS 25.9% | PC-3 prostate 52.4% | SK-MEL-5 melanoma 25.8% | UACC-62 melanoma 23.9% | LOX IMVI melanoma 21.5% | SK-MEL-28 melanoma 10.4%
active: HT29 colon 0.128% | SNB-75 CNS -34% | U251 CNS -18.4%

Nc1c(C(=O)Nc2cccc([N+](=O)[O-])c2)sc2nc3c(cc12)C(O)CCC3 (stereo not given)
inactive: HCT-15 colon 39.9% | HT29 colon 17.4% | SNB-75 CNS 16.9% | SNB-19 CNS 79.9% | U251 CNS 51.4% | PC-3 prostate 57.2% | SK-MEL-5 melanoma 35.1% | UACC-62 melanoma 47.3% | LOX IMVI melanoma 62.8% | SK-MEL-28 melanoma 54.9%

Source: PubChem BioAssay (NCI)
